Legend:
[1] = target: 5'-AMP-activated protein kinase catalytic subunit alpha-2 (Homo sapiens) (UniProt P54646); conditions: at 1 µM
[2] = target: T1, NUAK family SNF1-like kinase 1 (Homo sapiens) (UniProt O60285); conditions: at 0.1 µM
T1 sequence (whole entry): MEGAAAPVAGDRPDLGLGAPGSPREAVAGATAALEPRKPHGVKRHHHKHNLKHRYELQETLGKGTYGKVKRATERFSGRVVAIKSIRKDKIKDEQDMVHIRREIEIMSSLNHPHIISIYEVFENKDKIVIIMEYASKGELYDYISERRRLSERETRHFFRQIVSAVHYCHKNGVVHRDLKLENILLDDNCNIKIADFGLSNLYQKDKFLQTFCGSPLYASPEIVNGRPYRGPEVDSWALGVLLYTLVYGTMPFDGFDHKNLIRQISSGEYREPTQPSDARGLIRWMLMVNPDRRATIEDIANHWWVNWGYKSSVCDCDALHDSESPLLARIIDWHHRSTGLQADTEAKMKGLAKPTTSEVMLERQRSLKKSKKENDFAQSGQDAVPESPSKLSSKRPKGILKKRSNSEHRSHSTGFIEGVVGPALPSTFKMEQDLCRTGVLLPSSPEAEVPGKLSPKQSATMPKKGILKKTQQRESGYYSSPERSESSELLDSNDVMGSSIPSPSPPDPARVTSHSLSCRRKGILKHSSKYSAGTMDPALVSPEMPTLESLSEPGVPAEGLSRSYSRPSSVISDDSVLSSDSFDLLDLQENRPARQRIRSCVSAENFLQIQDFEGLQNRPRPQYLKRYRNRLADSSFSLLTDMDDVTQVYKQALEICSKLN

[3] = target: T1, NUAK family SNF1-like kinase 1 (Homo sapiens); conditions: at 1 µM
[4] = target: T2, Serine/threonine-protein kinase BRSK1 (Homo sapiens) (UniProt Q8TDC3); conditions: at 0.1 µM
T2 sequence (whole entry): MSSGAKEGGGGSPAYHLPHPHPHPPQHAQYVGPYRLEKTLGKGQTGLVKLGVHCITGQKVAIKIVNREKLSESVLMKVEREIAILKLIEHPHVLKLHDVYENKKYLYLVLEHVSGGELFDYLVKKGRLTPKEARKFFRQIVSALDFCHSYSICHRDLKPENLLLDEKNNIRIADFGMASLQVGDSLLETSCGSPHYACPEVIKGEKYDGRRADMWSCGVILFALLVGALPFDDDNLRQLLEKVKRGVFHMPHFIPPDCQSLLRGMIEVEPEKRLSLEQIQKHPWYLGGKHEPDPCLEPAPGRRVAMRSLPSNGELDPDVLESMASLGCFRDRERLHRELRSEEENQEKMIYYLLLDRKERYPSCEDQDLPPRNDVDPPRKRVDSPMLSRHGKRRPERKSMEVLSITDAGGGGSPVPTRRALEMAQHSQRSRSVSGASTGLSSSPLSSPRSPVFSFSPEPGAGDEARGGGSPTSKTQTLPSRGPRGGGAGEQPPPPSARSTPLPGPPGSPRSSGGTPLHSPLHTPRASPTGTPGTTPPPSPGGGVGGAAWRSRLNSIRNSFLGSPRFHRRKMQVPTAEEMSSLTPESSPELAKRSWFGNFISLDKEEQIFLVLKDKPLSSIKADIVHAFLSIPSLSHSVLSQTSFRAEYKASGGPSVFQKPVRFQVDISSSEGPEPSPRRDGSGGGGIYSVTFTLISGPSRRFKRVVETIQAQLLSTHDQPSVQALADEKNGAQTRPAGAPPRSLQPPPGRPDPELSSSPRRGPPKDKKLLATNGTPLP

[5] = target: T2, Serine/threonine-protein kinase BRSK1 (Homo sapiens); conditions: at 1 µM
[6] = target: T3, Serine/threonine-protein kinase BRSK2 (Homo sapiens) (UniProt Q8IWQ3); conditions: at 0.1 µM
T3 sequence (whole entry): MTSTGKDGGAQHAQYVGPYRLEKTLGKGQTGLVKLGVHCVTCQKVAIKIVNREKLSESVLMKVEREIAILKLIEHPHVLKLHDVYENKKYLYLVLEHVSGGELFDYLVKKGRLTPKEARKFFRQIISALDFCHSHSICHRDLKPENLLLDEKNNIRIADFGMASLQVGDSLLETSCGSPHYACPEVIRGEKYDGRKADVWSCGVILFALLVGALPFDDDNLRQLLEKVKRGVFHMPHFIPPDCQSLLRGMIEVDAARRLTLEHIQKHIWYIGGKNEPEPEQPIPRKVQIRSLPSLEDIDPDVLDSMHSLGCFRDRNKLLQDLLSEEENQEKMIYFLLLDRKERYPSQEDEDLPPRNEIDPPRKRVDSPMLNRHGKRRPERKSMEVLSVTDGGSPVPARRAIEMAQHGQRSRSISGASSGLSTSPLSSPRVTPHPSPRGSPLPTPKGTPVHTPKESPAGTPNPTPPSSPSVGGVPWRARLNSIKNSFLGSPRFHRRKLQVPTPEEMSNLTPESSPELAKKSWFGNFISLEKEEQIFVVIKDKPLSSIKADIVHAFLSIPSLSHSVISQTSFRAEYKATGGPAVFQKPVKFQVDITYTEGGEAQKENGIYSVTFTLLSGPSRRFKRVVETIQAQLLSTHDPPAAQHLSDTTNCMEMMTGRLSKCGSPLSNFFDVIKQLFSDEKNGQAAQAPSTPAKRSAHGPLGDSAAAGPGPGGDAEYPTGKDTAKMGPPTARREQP

[7] = target: T3, Serine/threonine-protein kinase BRSK2 (Homo sapiens); conditions: at 1 µM
[8] = target: Calcium/calmodulin-dependent protein kinase type 1D (Homo sapiens) (UniProt Q8IU85); conditions: at 0.1 µM
[9] = target: Calcium/calmodulin-dependent protein kinase type 1D (Homo sapiens) (UniProt Q8IU85); conditions: at 1 µM
[10] = target: Calcium/calmodulin-dependent protein kinase type II subunit alpha (Homo sapiens) (UniProt Q9UQM7); conditions: at 0.1 µM
[11] = target: Calcium/calmodulin-dependent protein kinase type II subunit alpha (Homo sapiens) (UniProt Q9UQM7); conditions: at 1 µM
[12] = target: Calcium/calmodulin-dependent protein kinase type II subunit delta (Homo sapiens) (UniProt Q13557); conditions: at 0.1 µM
[13] = target: Calcium/calmodulin-dependent protein kinase type II subunit delta (Homo sapiens) (UniProt Q13557); conditions: at 1 µM
[14] = target: T4, Calcium/calmodulin-dependent protein kinase type IV (Homo sapiens) (UniProt Q16566); conditions: at 0.1 µM
T4 sequence (whole entry): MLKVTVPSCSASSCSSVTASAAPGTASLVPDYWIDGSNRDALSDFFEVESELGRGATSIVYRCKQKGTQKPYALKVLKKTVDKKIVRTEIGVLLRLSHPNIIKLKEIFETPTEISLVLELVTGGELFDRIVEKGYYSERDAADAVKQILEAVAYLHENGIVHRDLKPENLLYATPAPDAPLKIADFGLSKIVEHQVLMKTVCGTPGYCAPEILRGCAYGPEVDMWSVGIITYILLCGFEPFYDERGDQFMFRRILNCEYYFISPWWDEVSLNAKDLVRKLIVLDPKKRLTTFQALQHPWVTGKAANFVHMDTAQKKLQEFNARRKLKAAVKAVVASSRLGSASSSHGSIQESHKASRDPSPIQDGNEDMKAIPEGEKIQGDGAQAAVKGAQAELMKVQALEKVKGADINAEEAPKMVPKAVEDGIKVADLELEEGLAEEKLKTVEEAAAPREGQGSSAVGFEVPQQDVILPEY

[15] = target: T4, Calcium/calmodulin-dependent protein kinase type IV (Homo sapiens); conditions: at 1 µM
[16] = target: T5, Serine/threonine-protein kinase Chk1 (Homo sapiens) (UniProt O14757); conditions: at 0.1 µM
T5 sequence (whole entry): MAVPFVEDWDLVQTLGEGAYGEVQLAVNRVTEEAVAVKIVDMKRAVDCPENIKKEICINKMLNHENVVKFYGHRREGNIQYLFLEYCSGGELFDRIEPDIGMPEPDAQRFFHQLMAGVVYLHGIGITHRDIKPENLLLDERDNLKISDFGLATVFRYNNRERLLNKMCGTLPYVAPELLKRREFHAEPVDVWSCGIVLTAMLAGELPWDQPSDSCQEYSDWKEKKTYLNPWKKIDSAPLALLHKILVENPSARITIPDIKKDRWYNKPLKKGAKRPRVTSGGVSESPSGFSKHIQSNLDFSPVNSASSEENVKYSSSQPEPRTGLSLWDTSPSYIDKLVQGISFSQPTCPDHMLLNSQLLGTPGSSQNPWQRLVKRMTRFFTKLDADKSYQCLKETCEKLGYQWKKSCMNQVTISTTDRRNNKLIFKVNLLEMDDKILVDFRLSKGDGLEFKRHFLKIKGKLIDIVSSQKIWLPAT

[17] = target: T5, Serine/threonine-protein kinase Chk1 (Homo sapiens); conditions: at 1 µM
[18] = target: Serine/threonine-protein kinase Chk2 (Homo sapiens) (UniProt O96017); conditions: at 0.1 µM
[19] = target: Serine/threonine-protein kinase Chk2 (Homo sapiens) (UniProt O96017); conditions: at 1 µM
[20] = target: Death-associated protein kinase 1 (Homo sapiens) (UniProt P53355); conditions: at 0.1 µM;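 further: reported figure is the mean inhibition of DAPK1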
Death-associated protein kinase 1 (Homo sapiens), sequence (P53355 whole entry, looked up): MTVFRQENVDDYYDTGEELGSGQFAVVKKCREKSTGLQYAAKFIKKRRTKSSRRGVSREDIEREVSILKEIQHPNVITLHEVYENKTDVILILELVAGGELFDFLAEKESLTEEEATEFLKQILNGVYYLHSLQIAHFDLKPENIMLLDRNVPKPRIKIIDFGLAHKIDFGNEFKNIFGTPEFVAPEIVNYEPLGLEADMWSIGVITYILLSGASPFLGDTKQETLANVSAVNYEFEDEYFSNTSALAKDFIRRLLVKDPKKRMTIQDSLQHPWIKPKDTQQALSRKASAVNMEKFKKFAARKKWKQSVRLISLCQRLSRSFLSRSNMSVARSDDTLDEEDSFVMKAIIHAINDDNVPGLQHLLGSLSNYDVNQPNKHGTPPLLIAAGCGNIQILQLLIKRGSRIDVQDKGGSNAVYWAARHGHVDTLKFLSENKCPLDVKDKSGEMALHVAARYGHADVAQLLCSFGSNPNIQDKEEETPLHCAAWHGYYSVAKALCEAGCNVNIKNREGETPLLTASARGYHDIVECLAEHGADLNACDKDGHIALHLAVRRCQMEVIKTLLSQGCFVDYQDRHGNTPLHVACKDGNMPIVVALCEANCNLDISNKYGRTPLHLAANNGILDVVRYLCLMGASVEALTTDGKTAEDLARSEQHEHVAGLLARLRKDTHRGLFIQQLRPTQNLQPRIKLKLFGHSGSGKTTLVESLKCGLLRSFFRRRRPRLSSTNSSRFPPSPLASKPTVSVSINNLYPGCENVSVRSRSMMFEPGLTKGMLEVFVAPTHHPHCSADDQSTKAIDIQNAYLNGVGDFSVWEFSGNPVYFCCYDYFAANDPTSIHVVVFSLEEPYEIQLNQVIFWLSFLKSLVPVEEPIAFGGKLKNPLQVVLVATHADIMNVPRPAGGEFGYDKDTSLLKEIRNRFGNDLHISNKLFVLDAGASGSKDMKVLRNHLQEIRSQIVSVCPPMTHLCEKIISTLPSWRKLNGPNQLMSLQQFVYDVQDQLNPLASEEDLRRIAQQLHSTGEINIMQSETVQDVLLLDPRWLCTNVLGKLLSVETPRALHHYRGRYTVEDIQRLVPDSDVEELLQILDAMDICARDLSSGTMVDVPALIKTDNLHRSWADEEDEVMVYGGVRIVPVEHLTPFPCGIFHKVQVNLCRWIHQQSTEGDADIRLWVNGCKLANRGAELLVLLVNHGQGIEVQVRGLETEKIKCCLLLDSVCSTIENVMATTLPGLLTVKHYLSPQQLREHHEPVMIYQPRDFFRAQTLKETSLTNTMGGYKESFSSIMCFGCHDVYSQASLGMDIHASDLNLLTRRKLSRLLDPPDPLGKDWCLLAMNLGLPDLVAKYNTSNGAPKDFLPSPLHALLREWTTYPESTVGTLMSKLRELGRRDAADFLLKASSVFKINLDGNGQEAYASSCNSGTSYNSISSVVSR

Calcium/calmodulin-dependent protein kinase type 1D (Homo sapiens), sequence (Q8IU85 whole entry, looked up): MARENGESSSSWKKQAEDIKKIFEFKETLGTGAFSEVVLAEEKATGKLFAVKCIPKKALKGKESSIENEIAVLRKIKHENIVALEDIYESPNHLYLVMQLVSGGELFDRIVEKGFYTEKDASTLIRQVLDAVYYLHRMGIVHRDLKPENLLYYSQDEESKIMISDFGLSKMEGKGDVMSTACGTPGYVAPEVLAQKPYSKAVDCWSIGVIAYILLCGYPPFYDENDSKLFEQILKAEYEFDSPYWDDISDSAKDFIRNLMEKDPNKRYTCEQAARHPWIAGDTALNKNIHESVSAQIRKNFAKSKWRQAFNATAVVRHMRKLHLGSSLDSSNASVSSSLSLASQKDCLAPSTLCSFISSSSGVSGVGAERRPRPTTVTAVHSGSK
Calcium/calmodulin-dependent protein kinase type II subunit delta (Homo sapiens), sequence (Q13557 whole entry): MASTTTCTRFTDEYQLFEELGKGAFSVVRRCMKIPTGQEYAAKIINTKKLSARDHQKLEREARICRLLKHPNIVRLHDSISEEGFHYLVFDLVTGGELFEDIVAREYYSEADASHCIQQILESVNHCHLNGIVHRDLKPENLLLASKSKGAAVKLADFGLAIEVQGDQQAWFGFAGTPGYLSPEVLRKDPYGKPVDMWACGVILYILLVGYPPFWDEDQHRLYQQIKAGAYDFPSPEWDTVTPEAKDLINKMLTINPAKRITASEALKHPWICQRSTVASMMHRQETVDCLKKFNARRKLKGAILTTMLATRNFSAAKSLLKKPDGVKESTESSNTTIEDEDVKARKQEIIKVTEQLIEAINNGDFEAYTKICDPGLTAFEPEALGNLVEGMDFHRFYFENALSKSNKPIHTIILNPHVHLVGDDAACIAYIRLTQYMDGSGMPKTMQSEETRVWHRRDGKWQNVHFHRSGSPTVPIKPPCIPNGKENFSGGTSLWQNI
Serine/threonine-protein kinase Chk2 (Homo sapiens), sequence (O96017 whole entry): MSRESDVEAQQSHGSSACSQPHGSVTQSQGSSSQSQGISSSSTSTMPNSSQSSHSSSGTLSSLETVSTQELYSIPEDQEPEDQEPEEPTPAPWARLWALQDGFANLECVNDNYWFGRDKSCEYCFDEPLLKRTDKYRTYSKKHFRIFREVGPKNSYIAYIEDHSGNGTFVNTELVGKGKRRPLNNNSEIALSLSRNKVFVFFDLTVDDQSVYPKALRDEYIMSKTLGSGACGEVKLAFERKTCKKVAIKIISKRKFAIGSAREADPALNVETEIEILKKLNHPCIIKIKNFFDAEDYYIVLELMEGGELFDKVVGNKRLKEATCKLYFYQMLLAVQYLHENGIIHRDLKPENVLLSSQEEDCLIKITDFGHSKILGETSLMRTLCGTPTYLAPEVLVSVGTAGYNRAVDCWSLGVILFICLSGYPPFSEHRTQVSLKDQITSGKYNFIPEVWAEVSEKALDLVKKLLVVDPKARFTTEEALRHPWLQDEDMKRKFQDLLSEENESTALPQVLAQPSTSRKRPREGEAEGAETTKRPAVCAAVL
Calcium/calmodulin-dependent protein kinase type II subunit alpha (Homo sapiens), sequence (Q9UQM7 whole entry): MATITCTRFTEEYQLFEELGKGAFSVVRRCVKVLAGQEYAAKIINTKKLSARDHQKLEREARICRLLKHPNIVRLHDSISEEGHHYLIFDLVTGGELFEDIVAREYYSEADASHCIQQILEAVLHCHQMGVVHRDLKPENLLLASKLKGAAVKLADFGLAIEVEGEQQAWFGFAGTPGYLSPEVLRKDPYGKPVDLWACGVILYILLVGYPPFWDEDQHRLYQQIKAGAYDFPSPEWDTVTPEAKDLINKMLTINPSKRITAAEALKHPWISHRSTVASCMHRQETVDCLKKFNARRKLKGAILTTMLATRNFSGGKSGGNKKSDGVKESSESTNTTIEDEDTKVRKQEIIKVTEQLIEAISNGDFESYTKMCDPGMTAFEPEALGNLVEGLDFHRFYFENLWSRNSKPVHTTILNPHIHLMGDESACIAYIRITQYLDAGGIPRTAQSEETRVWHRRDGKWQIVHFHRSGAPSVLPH
5'-AMP-activated protein kinase catalytic subunit alpha-2 (Homo sapiens), sequence (P54646 whole entry, looked up): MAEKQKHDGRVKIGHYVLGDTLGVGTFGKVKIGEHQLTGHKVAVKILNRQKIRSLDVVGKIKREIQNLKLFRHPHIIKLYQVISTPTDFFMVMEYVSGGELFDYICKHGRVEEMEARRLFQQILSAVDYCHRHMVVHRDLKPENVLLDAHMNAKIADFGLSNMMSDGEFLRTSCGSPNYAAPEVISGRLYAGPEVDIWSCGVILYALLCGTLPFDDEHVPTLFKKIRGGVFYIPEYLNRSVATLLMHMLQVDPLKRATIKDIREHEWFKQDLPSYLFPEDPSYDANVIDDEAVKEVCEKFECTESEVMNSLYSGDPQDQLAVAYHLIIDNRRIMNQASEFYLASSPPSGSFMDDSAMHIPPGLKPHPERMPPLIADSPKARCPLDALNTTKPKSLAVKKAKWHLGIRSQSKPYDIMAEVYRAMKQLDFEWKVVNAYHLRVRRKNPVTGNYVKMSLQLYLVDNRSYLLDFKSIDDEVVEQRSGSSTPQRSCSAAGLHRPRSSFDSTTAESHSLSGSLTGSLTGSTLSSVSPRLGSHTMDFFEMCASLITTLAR

SMILES: COc1cc(/C=N/Nc2ncnc3c2cnn3C(C)C)ccc1O
- inhibition [1]: 4.32%
- inhibition [2]: 7.43%
- inhibition [3]: 22.3%
- inhibition [4]: 1.45%
- inhibition [5]: 7.43%
- inhibition [6]: 1.52%
- inhibition [7]: 12.1%
- inhibition [8]: 1.23%
- inhibition [9]: 0.59%
- inhibition [10]: -0.2%
- inhibition [11]: 0.99%
- inhibition [12]: 0.75%
- inhibition [13]: 3.93%
- inhibition [14]: 0.62%
- inhibition [15]: -1.97%
- inhibition [16]: 3.18%
- inhibition [17]: 4.84%
- inhibition [18]: 0.04%
- inhibition [19]: 1.88%
- inhibition [20]: 1.63%

SMILES: Nc1nccc(-c2c(-c3ccc(F)cc3)ncn2CCCN2CCOCC2)n1
- inhibition [1]: 4.51%
- inhibition [2]: 3.4%
- inhibition [3]: -1.7%
- inhibition [4]: 0.99%
- inhibition [5]: -1.18%
- inhibition [6]: 0.6%
- inhibition [7]: 1.72%
- inhibition [8]: 0.27%
- inhibition [9]: -0.53%
- inhibition [10]: 2.67%
- inhibition [11]: 2.46%
- inhibition [12]: 1.96%
- inhibition [13]: 2.44%
- inhibition [14]: 0.27%
- inhibition [15]: -0.08%
- inhibition [16]: 3.25%
- inhibition [17]: 5.25%
- inhibition [18]: 1.76%
- inhibition [19]: 4.69%
- inhibition [20]: 5.49%

SMILES: ON=C1CCc2cc(-c3nc(C4CCNCC4)[nH]c3-c3ccncc3)ccc21
- inhibition [1]: 2.64%
- inhibition [2]: 0.54%
- inhibition [3]: 1.89%
- inhibition [4]: 1.34%
- inhibition [5]: 0.41%
- inhibition [6]: -0.35%
- inhibition [7]: 1.99%
- inhibition [8]: 0.14%
- inhibition [9]: 11.8%
- inhibition [10]: 1.63%
- inhibition [11]: 3.5%
- inhibition [12]: 16.1%
- inhibition [13]: 2.8%
- inhibition [14]: 1.25%
- inhibition [15]: 1.79%
- inhibition [16]: 0.67%
- inhibition [17]: 1.05%
- inhibition [18]: 0.01%
- inhibition [19]: 0.8%
- inhibition [20]: 0.46%

SMILES: NS(=O)(=O)c1ccc(N/N=C2\C(=O)Nc3ccc(Cl)cc32)cc1
- inhibition [1]: 12.9%
- inhibition [2]: 11%
- inhibition [3]: 48.9%
- inhibition [4]: 0.76%
- inhibition [5]: 8.96%
- inhibition [6]: 3.16%
- inhibition [7]: 14.9%
- inhibition [8]: 0.02%
- inhibition [9]: 0.47%
- inhibition [10]: 2.65%
- inhibition [11]: 4.05%
- inhibition [12]: 2.98%
- inhibition [13]: 4.81%
- inhibition [14]: -0.73%
- inhibition [15]: -3.41%
- inhibition [16]: -3.35%
- inhibition [17]: -2.04%
- inhibition [18]: -2.37%
- inhibition [19]: 0.53%
- inhibition [20]: -4%

SMILES: CCOc1nccc2c1nc(-c1nonc1N)n2CC
- inhibition [1]: 4.98%
- inhibition [2]: 7.99%
- inhibition [3]: 12.8%
- inhibition [4]: 4.56%
- inhibition [5]: 14.7%
- inhibition [6]: 7.65%
- inhibition [7]: 18.3%
- inhibition [8]: 0.39%
- inhibition [9]: -0.46%
- inhibition [10]: 3.45%
- inhibition [11]: 2.47%
- inhibition [12]: 1.48%
- inhibition [13]: 3.36%
- inhibition [14]: -4.15%
- inhibition [15]: -3.33%
- inhibition [16]: 4.09%
- inhibition [17]: 5.94%
- inhibition [18]: 2.06%
- inhibition [19]: 3.78%
- inhibition [20]: 3.66%

SMILES: CCS(=O)(=O)c1ccc(OC)c(Nc2ncc(-c3cccc(OC)c3)o2)c1
- inhibition [1]: 4.19%
- inhibition [2]: 2.41%
- inhibition [3]: 13.4%
- inhibition [4]: 1.53%
- inhibition [5]: -0.15%
- inhibition [6]: 0.33%
- inhibition [7]: 0.66%
- inhibition [8]: 0.03%
- inhibition [9]: 1.97%
- inhibition [10]: 2.7%
- inhibition [11]: 6.74%
- inhibition [12]: 1.91%
- inhibition [13]: 9.35%
- inhibition [14]: -0.13%
- inhibition [15]: 1.2%
- inhibition [16]: 1.44%
- inhibition [17]: 3.19%
- inhibition [18]: 1.56%
- inhibition [19]: 2.17%
- inhibition [20]: 2.65%

From ChEMBL document CHEMBL1961873, “Compounds: GSK PKIS; Assays: Nanosyn kinase panel” (2012)
